Compound activity: PubChem, National Center for Advancing Translational Sciences (NCATS)
Most compounds without a hit are left out; they make up all but 2.4% or so of the library.
ALOX12 inh = blocks human arachidonate 12S-lipoxygenase; Potency, µM (highest dose often 108 µM), for inactives: top-dose activity change, negative = inhibition, usual class: inhibitors; purified 12hLO, xylenol orange hydroperoxide absorbance; P18054; 1.1% of 580,000 active; active means well fitted curve in the direction sought with a large enough effect; inconclusive means small, poorly fitted or top-dose-only effect, or another doubt; inactive means no such curve, though single readings can be large; an effect the other way counts as inactive or inconclusive; further: on the % scale 0 is the no-effect control and ±100 the full control effect
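Hydroperoxide product was detected by ferrous iron/xylenol orange as the 573 to 405 nm absorbance ratio. Arachidonic acid at 40 uM (final) was turned over for 30 min at room temperature by 150 nM human 12hLO, pH 7.0 Hepes buffer, after 15 min compound preincubation.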
TDP1 block = inhibitors of human tyrosyl-DNA phosphodiesterase TDP1; Q9NUW8; recombinant TDP1, AlphaScreen DNA substrate cleavage; Potency, µM (top dose mostly 130 µM), inactives show at the highest dose activity change, negative = inhibition, most hits filed as inhibitors; 0.28% of 350,000 active; active means well fitted curve in the direction sought with a large enough effect; inconclusive means small, poorly fitted or top-dose-only effect, or another doubt; inactive means no such curve, though single readings can be large; an effect the other way counts as inactive or inconclusive; further: on the % scale 0 is the no-effect control and ±100 the full control effect; nearly all actives have a fitted effect of over 40% in size
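Signal: AlphaScreen proximity between streptavidin donor and anti-FITC acceptor beads on intact substrate. Reaction: Tdp1 1 nM, substrate 15 nM final, 5 min RT after 15 min compound preincubation.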
TSG101-PTAP inh = blocks PTAP/TSG101 interaction to inhibit HIV-1 budding | Q99816 | Fluorescence polarization, FITC-PTAP peptide / Tsg101 binding | Potency, µM (titrated, usually from 115 µM), inactives show at the top dose activity change, negative = inhibition, usual class: inhibitors | 340,000 tested, under 10 active | AID 493005; active means well fitted inhibition curve with a large enough effect in the main read-out, with a control signal flat, not every such curve was filed as active; inconclusive means small, poorly fitted or top-dose-only effect, or effect the other way, or a change in a side signal; inactive means no such curve, though single readings can be large or run the other way; further: % of control where 0% means no effect
Target sequence (Q99816 whole entry, looked up): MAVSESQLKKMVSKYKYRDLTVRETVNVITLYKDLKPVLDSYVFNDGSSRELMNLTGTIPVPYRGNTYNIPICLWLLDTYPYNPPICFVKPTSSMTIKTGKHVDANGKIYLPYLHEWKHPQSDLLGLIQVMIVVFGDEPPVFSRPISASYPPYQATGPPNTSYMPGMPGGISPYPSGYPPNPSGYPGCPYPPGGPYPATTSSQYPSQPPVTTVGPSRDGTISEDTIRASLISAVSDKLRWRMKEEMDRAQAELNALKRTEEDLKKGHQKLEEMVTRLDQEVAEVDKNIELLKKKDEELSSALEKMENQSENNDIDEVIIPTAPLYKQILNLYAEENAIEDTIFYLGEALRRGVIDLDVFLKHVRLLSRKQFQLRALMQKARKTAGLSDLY
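Tsg101 binding domain (10 uM final) was mixed with compound and a FITC-labeled PTAP peptide (50 nM final) in HEPES pH 7.5 buffer with NaCl, Tween 20, EDTA and TCEP; fluorescence polarization was read after 20 min at r.t.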
ClpP mod = qHTS Assay for Activators of ClpP | ATP-dependent Clp protease proteolytic subunit (Bacillus subtilis (strain 168)), P80244 | purified B. subtilis ClpP, FRET peptide cleavage, 20 min | Potency, µM (series often up to 57.5 µM), for the others: at the top dose activity change, negative = active | 1.9% of 340,000 active | AID 651965, 2013; active means well fitted falling curve with a large enough effect; inconclusive means small, poorly fitted or top-dose-only effect; inactive means no such curve, though single readings can be large or run the other way; further: the source files actives as falling curves though it sought activators and does not explain the sign; nearly all actives have a fitted effect of over 65% in size
Target sequence (P80244 whole entry, looked up): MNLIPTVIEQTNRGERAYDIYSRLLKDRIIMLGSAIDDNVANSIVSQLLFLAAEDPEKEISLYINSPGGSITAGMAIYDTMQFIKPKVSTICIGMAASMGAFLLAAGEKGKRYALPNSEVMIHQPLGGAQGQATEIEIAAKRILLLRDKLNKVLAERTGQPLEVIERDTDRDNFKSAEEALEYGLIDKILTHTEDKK
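FRET quenching reversal measured ClpP activation: 10 microg/mL B. subtilis ClpP at pH 8 with the FRET-FV decapeptide, read at 430 nm after 320 nm excitation. The 20-min minus 0-min signal was scaled between DMSO/no-enzyme wells and ADEP (5.8 microM final).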
Rango dissoc inh = prevents RanGTP from dissociating the Rango-importin beta complex | O95149+P62826 | Biochemical FRET Rango-importin beta, RanGTP-induced dissociation | Potency, µM (doses to about 46.1 µM), for the others: at the highest dose activity change, negative = inhibition | 0.071% of 340,000 active; further: % of control where 0% means no effect; nearly all actives have a fitted effect of over 45% in size
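Compounds preincubate 5 min with complex of recombinant Rango and importin beta in PBS with 1 mM DTT. Ran (0.6 uM) loaded with 2 mM GTP plus 0.2 uM RCC1 starts dissociation; FRET is recorded 45 min later.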
Rango complex inh = inhibitors of Rango-importin beta complex formation; AID 540263; Q14974; Potency, µM (top dose mostly 92.2 µM), for the others: top-dose inhibition of complex formation; Rango CFP/YFP FRET sensor + importin beta, 45 min; 0.031% of 340,000 active;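 further: 0% = DMSO wells and 100% = buffer wells lacking importin beta; nearly all actives have a fitted effect of over 15% in size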
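Inhibition scored from the CFP 486 nm/YFP 530 nm FRET ratio 45 min after adding 0.125 microM importin beta to 50 nM Rango biosensor preincubated 5 min with compound (room temperature, PBS with DTT, Tween-20, BSA). No-importin wells as positive control.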
Starred values were filed as active, the others as inactive; ! = not confirmed by another sample; [ ] = another dose, or the depositor's remark. Unless noted, the call rests on the fitted dose curve. Potency means the concentration at half of the fitted maximal effect.

Results for COc1ccc2c(c1OC)C(=O)OC2Nc1nc2ccccc2s1 (stereo not drawn) ?
ALOX12 inh: -0.8%; TDP1 block: 2.7%; TSG101-PTAP inh: 0.2%; ClpP mod: -2.6%; Rango dissoc inh: 1.1%; Rango complex inh: 1.7%

Results for N#Cc1nc(-c2cccc3ccccc23)oc1NCc1ccc2c(c1)OCO2 ?
ALOX12 inh: 31.6µM*

What do the screens show for `CN1CCc2nc3sc(C(=O)c4ccc(F)cc4)c(N)c3cc2C1`?
ALOX12 inh: inconclusive; TDP1 block: 5.8%; ClpP mod: -4.7%

Results for CCc1nc(N(CC)CC)c2oc3ccccc3c2n1 ?
ALOX12 inh: inconclusive; TDP1 block: 0.0%; TSG101-PTAP inh: -3.1%; ClpP mod: -7.5%; Rango dissoc inh: 5.0%; Rango complex inh: 0.9%

Results for Cc1ccc(-c2cc(C(=O)NCc3ccccn3)c3ccccc3n2)cc1 ?
ALOX12 inh: -19.0%; TDP1 block: 8.3%; TSG101-PTAP inh: -1.6%; ClpP mod: 14.1µM*; Rango dissoc inh: 2.5%; Rango complex inh: 4.3%

How did N#CC1(C#N)[C@H](C(N)=O)[C@H]1c1ccccc1 do in these assays?
ALOX12 inh: -50.9%

How did COc1cc(/C=C2/NC(=O)NC2=O)cc(Br)c1OCc1ccc(C(=O)O)cc1 do in these assays?
ALOX12 inh: -13.1%; TDP1 block: 70.8µM*; TSG101-PTAP inh: -3.6%; Rango dissoc inh: 5.5%; Rango complex inh: -5.7%

Results for O=C(NCc1ccccc1)N[C@H]1CO[C@H]2[C@@H]1OC[C@H]2OC(=O)Nc1cccc(C(F)(F)F)c1 ?
ALOX12 inh: 1.7%

Results for Cc1cc(=O)n2[nH]c(-c3ccc(Cl)cc3)cc2n1 ?
ALOX12 inh: -2.8%; TDP1 block: -2.8%; TSG101-PTAP inh: -2.4%; ClpP mod: 28.2µM*; Rango dissoc inh: 27.7%; Rango complex inh: 0.0%

How did Cc1cc(C)c(C)c(C(=O)C2OC(=O)C(C)(C)C(=O)C2(C)C)c1C (stereo not drawn) do in these assays?
ALOX12 inh: -15.2%; TDP1 block: -0.6%; TSG101-PTAP inh: 3.3%; ClpP mod: -0.6%; Rango dissoc inh: 7.3%; Rango complex inh: -0.2%

Results for COCC1CN(C(C)=O)CC12CCN(C(=O)C1CNC1)CC2 (stereo not drawn) ?
ALOX12 inh: 25.1µM*

How did COCCCNC(=O)CN1C(=O)COc2ccc(C(=O)COc3cccc(OC)c3)cc21 do in these assays?
ALOX12 inh: 30.8%

Results for CC(C)(C)c1ccc(C(=O)NC(=S)NNC(=O)COc2ccccc2)cc1 ?
ALOX12 inh: 31.6µM*; TDP1 block: 6.1%; TSG101-PTAP inh: -10.7%; ClpP mod: -0.9%; Rango dissoc inh: 24.6%; Rango complex inh: 6.1%

How did C[C@@H](NC(=O)c1cccnc1)c1onc(-c2ccc(F)cc2)c1C(=O)O do in these assays?
ALOX12 inh: 17.8µM*

Results for CC(C)CNC(=O)N1C[C@@H](Oc2ccccc2)C[C@@H]1C(=O)N1CCOCC1 ?
ALOX12 inh: 42.3%

Results for CCC(=O)NCc1ccc(-c2nc3ccccc3s2)cc1 ?
ALOX12 inh: -11.5%

What do the screens show for `O=C1c2cccc(Cl)c2C(=O)N1c1ccccn1`?
ALOX12 inh: 10.7%; TSG101-PTAP inh: 2.5%; Rango dissoc inh: -0.3%; Rango complex inh: -4.0%

Results for CCOCCCNC(=O)C(NC(=O)C1CCC(C(C)C)CC1)C(C)C (stereo not drawn) ?
ALOX12 inh: -0.6%

What do the screens show for `CCOC(=O)c1cc(CC)sc1NC(=O)c1ccc2c(c1)OCCO2`?
ALOX12 inh: -22.6%; TDP1 block: -2.3%; TSG101-PTAP inh: -1.6%; ClpP mod: 25.1µM*; Rango dissoc inh: 16.4%; Rango complex inh: -6.7%

What do the screens show for `S=c1[nH]c2ccccc2s1`?
ALOX12 inh: 28.2µM*!; TDP1 block: 9.2%

How did CN(C)C=Nc1ncc2c3ccccc3n(Cc3ccccc3)c2c1C#N do in these assays?
ALOX12 inh: 4.2%; TDP1 block: 3.8%; TSG101-PTAP inh: -3.0%; ClpP mod: 31.6µM*; Rango dissoc inh: -6.9%; Rango complex inh: 0.1%

Results for [S-]C(=Nc1ccc(Cl)cc1)N[n+]1ccccc1 ?
ALOX12 inh: inconclusive; TDP1 block: 5.3%; TSG101-PTAP inh: -4.4%; ClpP mod: 28.2µM*; Rango dissoc inh: 12.3%; Rango complex inh: 0.5%

How did COCCn1ccc2ccc(C(=O)NC3CCCc4c3[nH]c3ccccc43)cc21 (stereo not drawn) do in these assays?
ALOX12 inh: 39.8µM*

What do the screens show for `CN(CC1CCOC1)S(=O)(=O)c1ccccc1Cl` (stereo not drawn)?
ALOX12 inh: 44.4%

What do the screens show for `Cc1ccc(-n2nnnc2SCc2nc3sc(C)c(C)c3c(=O)[nH]2)cc1`?
ALOX12 inh: 0.4%; TDP1 block: 2.3%; TSG101-PTAP inh: 15.2%; ClpP mod: 3.55µM*; Rango dissoc inh: -12.5%; Rango complex inh: inconclusive

Results for COc1ccc(-c2ccnc3nc(-n4cccc4)nn23)cc1 ?
ALOX12 inh: 9.7%; TDP1 block: -3.8%; ClpP mod: 28.2µM*; Rango dissoc inh: 4.8%; Rango complex inh: -0.1%

Results for CCOC(=O)C1CCN(S(=O)(=O)c2ccc(-c3nc4ccccc4s3)s2)CC1 ?
ALOX12 inh: inconclusive; TDP1 block: -2.9%; TSG101-PTAP inh: 0.8%; ClpP mod: 25.1µM*; Rango dissoc inh: inconclusive; Rango complex inh: inconclusive

How did Cn1c(C(=O)N2CCN(S(=O)(=O)c3cccs3)CC2)cc2ccccc21 do in these assays?
ALOX12 inh: 6.0%

Results for CCN(CC)c1ccc(/C=N/NC(=O)c2c[nH]c3ccccc23)cc1 ?
ALOX12 inh: -18.5%; TDP1 block: -2.6%; TSG101-PTAP inh: -10.2%; ClpP mod: 31.6µM*; Rango dissoc inh: -3.2%; Rango complex inh: 2.1%

What do the screens show for `COc1ccc(-c2ccc(C(=O)Nc3ccccc3)c3occc23)c(C)c1`?
ALOX12 inh: 27.9%; ClpP mod: inconclusive
